Rows were chosen to be rich in hits. Some 3.3% of all compounds tested hit in one or more screens of this group.
LmPK inh: LmPK (Leishmania mexicana) enzyme inhibition. AID 1721. Q27686. purified LmPK, Kinase-Glo ATP luminescence, 1 h. Potency, µM (series often up to 57.5 µM), usual class: inhibitors. 290,000 tested, 0.37% active
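Kinase-Glo luminescence read after 1 h RT reaction of 0.1 nM LmPK with 0.5 mM PEP and 0.1 mM ADP. Activity scaled between uninhibited and enzyme-free controls.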
RE007 growth inh: less growth of the S. pombe RE007 Vpr strain; AID 651644; 360,000 tested, 0.21% active; S. pombe RE007 Vpr strain, BacTiter-Glo ATP luminescence, 24 h; Potency, µM (titrated, usually from 92.2 µM), most hits filed as inhibitors; active = well fitted falling curve with a large enough effect; inconclusive = small, poorly fitted or top-dose-only effect; inactive = no such curve, though single readings can be large or run the other way; note: nearly all actives have a fitted effect of over 50% in size
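Fission yeast strain RE007, carrying one chromosomally integrated HIV-1 vpr copy, was seeded at OD 0.01 in PMG+AL medium with 23 nL pinned compound. After 24 h at 30 °C and 99% humidity, viability was read by BacTiter-Glo luminescence.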
Giardia FBPA inh-1: blocks Giardia fructose-bisphosphate aldolase activity | A8B2U2 | purified Giardia FBPA | Potency, µM (series often up to 59.6 µM), actives largely listed as inhibitors | 290,000 tested, 0.71% active; note: nearly all actives have a fitted effect of over 55% in size
Target sequence (A8B2U2 whole entry, looked up): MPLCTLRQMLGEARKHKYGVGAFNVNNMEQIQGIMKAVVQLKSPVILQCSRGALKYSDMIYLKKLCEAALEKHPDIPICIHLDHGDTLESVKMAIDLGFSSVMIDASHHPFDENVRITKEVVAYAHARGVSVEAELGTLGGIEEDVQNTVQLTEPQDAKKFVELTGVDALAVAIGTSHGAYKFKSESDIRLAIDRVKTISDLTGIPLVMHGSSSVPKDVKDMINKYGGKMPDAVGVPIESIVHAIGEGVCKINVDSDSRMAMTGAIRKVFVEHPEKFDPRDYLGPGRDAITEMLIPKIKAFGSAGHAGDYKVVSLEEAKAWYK
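Giardia FBPA (40 nM reagent) was preincubated 10 min at RT with compound (up to 57.5 uM final), then substrate plus GAPDH/TPI/NAD/arsenate coupling system with diaphorase/resazurin was added; resorufin fluorescence (525/598 nm) was read after 20 min.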
Sm TGR inh: blocks Schistosoma mansoni thioredoxin glutathione reductase. Q962Y6. purified TGR, DTNB reduction, TNB absorbance 405 nm. Potency, µM (highest dose often 114 µM), hits mostly inhibitors. 360,000 tested, 3% active. AID 485364; note: nearly all actives have a fitted effect of over 60% in size
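Kinetic colorimetric format: TGR-catalysed, NADPH-driven DTNB reduction monitored via TNB absorbance. Enzyme dispensed at 20 nM; compound exposure 15 min at room temperature before reaction start.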
TbPYK inhibitor: inhibitors of Trypanosoma brucei pyruvate kinase. Q57TT1. TbPYK enzyme, Kinase-Glo Plus ATP luminescence, 45 min. Potency, µM (top dose mostly 76.8 µM), actives largely listed as inhibitors. 410,000 tested, 0.12% active. AID 624173; note: nearly all actives have a fitted effect of over 50% in size
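Assay buffer: 50 mM TEA pH 7.2, 100 mM KCl, 10 mM MgCl2, 0.05% BSA, 0.01% Tween-20. Pyruvate kinase from T. brucei plus substrate met compound, then ADP (130 uM final). Luminescence was read post 45 min RT.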
Giardia growth: Giardia lamblia growth inhibition; AID 2785; Giardia lamblia trophozoite growth inhibition; Potency, µM (series often up to 57.5 µM), actives largely listed as inhibitors; shares compounds with Giardia FBPA inh-1; 1,500 tested, 5% active;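 note: trophozoites exposed to compound for 48 h at 37 °C; nearly all actives have a fitted effect of over 70% in size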
Mammal cell tox: counter-screen for Giardia aldolase inhibitors: mammalian cell toxicity | shares compounds with Giardia FBPA inh-1 | mammalian cell viability counter-screen, qHTS | Potency, µM (titrated, usually from 57.5 µM), actives largely listed as inhibitors | 1,500 tested, 4% active | AID 2786;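 note: Chinese hamster ovary cells used as mammalian cytotoxicity surrogate; viability measured as cellular ATP by luminescence; compound exposure lasted 48 h before reading; nearly all actives have a fitted effect of over 60% in size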
Giardia FBPA inh-2: confirmation of Giardia fructose-bisphosphate aldolase inhibitors; 1,500 tested, 5% active; AID 2787; Potency, µM (top dose mostly 57.5 µM), actives largely listed as inhibitors; purified Giardia aldolase enzyme activity, qHTS; shares compounds with Giardia FBPA inh-1; note: nearly all actives have a fitted effect of over 45% in size
Rabbit aldolase: selectivity test for Giardia aldolase inhibitors: rabbit aldolase; 1,500 tested, 4% active; Rabbit muscle FBPA enzyme inhibition, selectivity counter-screen; AID 2794; shares compounds with Giardia FBPA inh-1; Potency, µM (series often up to 57.5 µM), most hits filed as inhibitors; note: nearly all actives have a fitted effect of over 60% in size
GAPDH counter: counter-screen for Giardia aldolase inhibitors: GAPDH coupling enzyme; 1,500 tested, 6% active; GAPDH coupling enzyme counterscreen, biochemical, qHTS; Potency, µM (titrated, usually from 57.5 µM), usual class: inhibitors; shares compounds with Giardia FBPA inh-1; note: nearly all actives have a fitted effect of over 55% in size
Large screens that a line does not name were inactive (follow-up assays come after a bar, where shown); [ ] = another dose, or the depositor's remark. Unless noted, calls come from the whole dose curve; as a rule, active = well fitted curve in the direction sought with a large enough effect; inconclusive = small, poorly fitted or top-dose-only effect, or another doubt; inactive = no such curve, though single readings can be large; an effect the other way counts as inactive or inconclusive.

CC(=O)N1CCC(=NNc2nc3ccccc3[nH]2)CC1	Giardia FBPA inh-1 17.7µM | Giardia growth inconclusive | Mammal cell tox inactive | Giardia FBPA inh-2 inactive | Rabbit aldolase inactive | GAPDH counter inactive
Cc1ccc(N2C(=O)NC(=O)/C(=C/C=C/c3ccco3)C2=O)cc1	Sm TGR inh inconclusive
CC1(C)CC(NC(=O)Nc2ccc([N+](=O)[O-])cc2)CC(C)(C)N1	none
COCc1cc(=O)[nH]c(=S)[nH]1	Giardia FBPA inh-1 4.46µM | Giardia growth inconclusive | Mammal cell tox inactive | Giardia FBPA inh-2 inactive | Rabbit aldolase inactive | GAPDH counter inactive
O=C(NNC(=O)c1ccccc1[N+](=O)[O-])c1cnccn1	Giardia FBPA inh-1 19.9µM | Giardia growth inconclusive | Mammal cell tox inactive | Giardia FBPA inh-2 inactive | Rabbit aldolase inactive | GAPDH counter inactive
O=C(c1ccccc1)c1cccc(NC(=O)c2ccco2)c1	RE007 growth inh inconclusive
O=S(=O)(Nc1nc2n(n1)C(c1ccc(F)cc1)C=C(c1ccc(Cl)cc1)N2)c1ccccc1 (configuration not stated)	none (no result: LmPK inh, RE007 growth inh, Giardia FBPA inh-1)
COc1ccc(CCn2c(NN)nc3c2c(=O)[nH]c(=O)n3C)cc1	Giardia FBPA inh-1 5µM, Sm TGR inh inconclusive | Giardia growth inactive[10.4 µM] | Mammal cell tox inactive | Giardia FBPA inh-2 32µM | Rabbit aldolase inconclusive | GAPDH counter 25µM
CCOc1ccccc1CN1CCC(N2CCOCC2)CC1	Giardia FBPA inh-1 8.9µM | Giardia growth inactive | Mammal cell tox inactive | Giardia FBPA inh-2 inconclusive | Rabbit aldolase inactive | GAPDH counter inactive
NC(CS)C(=O)O (configuration not stated)	none (no result: LmPK inh, RE007 growth inh, Giardia FBPA inh-1, Sm TGR inh)
Cc1cc(C)nc(N2N=C(C(F)(F)F)CC2=O)n1	Giardia FBPA inh-1 11.2µM | Giardia growth inactive | Mammal cell tox inactive | Giardia FBPA inh-2 inactive | Rabbit aldolase inactive | GAPDH counter inactive
Cn1c(C(=O)NCCN2CCCCCC2)cc2c(=O)n(C)c3ccccc3c21	Sm TGR inh inconclusive
COCc1cc(=O)[nH]c(-c2csc(C)n2)n1	Giardia FBPA inh-1 4.5µM | Giardia growth inactive | Mammal cell tox inactive | Giardia FBPA inh-2 inactive | Rabbit aldolase inactive | GAPDH counter inactive
CCOC(=O)c1c(O)c2cccc3c2n(c1=O)CC3	none
Cn1c(O)c(C(c2ccccn2)c2c(O)n(C)c(=S)[nH]c2=O)c(=O)[nH]c1=S	Giardia FBPA inh-1 18µM | Giardia growth inactive | Mammal cell tox inactive | Giardia FBPA inh-2 inactive | Rabbit aldolase inactive | GAPDH counter inactive
Cc1ccc(S(=O)(=O)Nc2cc(C)cn(Cc3ccc(F)cc3)c2=O)cc1	Giardia FBPA inh-1 15.8µM, Sm TGR inh inconclusive | Giardia growth inactive[10.4 µM] | Mammal cell tox inactive | Giardia FBPA inh-2 inconclusive | Rabbit aldolase inconclusive | GAPDH counter 25.1µM
CCOc1ccccc1CN1CCC(O)CC1	none
COCCn1c(C)cc(C(=O)CSc2nncn2-c2ccccc2)c1C	none
NS(=O)(=O)c1ccc(NC(=S)NCc2ccccc2Cl)cc1	Sm TGR inh inconclusive
O=C(Nc1cnn(Cc2ccc(F)cc2)c1)c1cnccn1	none
CC(=O)NC(c1ccccc1)c1cc([N+](=O)[O-])c2cccnc2c1O (configuration not stated)	Giardia FBPA inh-1 20µM | Giardia growth 18µM | Mammal cell tox inconclusive | Giardia FBPA inh-2 3.2µM | Rabbit aldolase inconclusive | GAPDH counter 13µM

High-throughput results as filed in PubChem.
